Activity calls are given as the source filed them. No rule for the calls is given here.
target: Pantothenate synthetase (Mycobacterium tuberculosis (strain ATCC 25618 / H37Rv)) (UniProt P9WIL5); experiment: Recombinant Mtb pantothenate synthetase (PanC) inhibitors, coupled enzyme, confirmatory (AID 375); conditions: coupled enzyme assay; at 10 µM, hits give high values;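 also: 0% = full reaction with vehicle and 100% = no enzyme background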
Sequence (P9WIL5 whole entry, looked up): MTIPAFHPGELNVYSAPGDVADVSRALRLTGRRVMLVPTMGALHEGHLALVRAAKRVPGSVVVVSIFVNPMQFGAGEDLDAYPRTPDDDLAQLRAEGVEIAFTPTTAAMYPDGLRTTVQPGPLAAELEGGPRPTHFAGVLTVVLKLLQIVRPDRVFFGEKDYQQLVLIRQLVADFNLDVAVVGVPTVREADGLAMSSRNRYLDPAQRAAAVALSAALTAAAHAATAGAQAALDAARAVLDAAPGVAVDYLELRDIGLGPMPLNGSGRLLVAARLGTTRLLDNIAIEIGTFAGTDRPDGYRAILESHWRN

SMILES	inhibition
CCc1ccc(Nc2cc(=O)n(C3CCCCC3)c(=O)[nH]2)cc1	0% (inactive)
Cc1ccc(NC(=O)c2ccc(NS(=O)(=O)c3c(C)noc3C)cc2)cc1C	0% (inactive)
O=C(Nc1ccc(N2CCOCC2)cc1)c1cccc(S(=O)(=O)N2CCCC2)c1	0% (inactive)
O=C(Nc1nc2c(s1)CCCC2)C1COc2ccccc2O1 (stereo not given)	0% (inactive)
O=C(Nc1ccccc1C(=O)N1CCOCC1)C1COc2ccccc2O1 (stereo not given)	0% (inactive)
Cc1nnc(Nc2ccccn2)c2ccccc12	0% (inactive)
COc1ccc(CN(C(=O)c2ccccc2OC)C2CCS(=O)(=O)C2)cc1 (stereo not given)	0% (inactive)
CNC(=O)c1ccccc1NC(=O)c1c(O)c2c([nH]c1=O)CCCC2	7% (inactive)
Cc1ccc(S(=O)(=O)NCCSc2nnnn2-c2ccc(C(N)=O)cc2)cc1	0% (inactive)
O=c1c2cc(Cl)ccc2[nH]c(=S)n1Cc1ccco1	8% (inactive)
CCN(CC)Cc1c(C(=O)OC)nnn1-c1nonc1N	0% (inactive)
Cc1nn(-c2ccc(F)cc2)c2sc(C(=O)N3CCCCCC3)cc12	0% (inactive)
O=C(c1ccccc1Cl)N1CCc2ccccc2C1	0% (inactive)
COc1ccc(C2CC(=O)C(C=NCCCN3CCOCC3)=C(O)C2)cc1 (stereo not given)	0% (inactive)
COc1ccc(CCN2C(=O)CCC2(C)C(=O)NCc2cccnc2)cc1OC (stereo not given)	0% (inactive)
O=C(NCC1CCCO1)C1CCN(c2ccc(S(=O)(=O)N3CCCC3)cc2)CC1 (stereo not given)	0% (inactive)
CC1=C(C(=O)OC2CCCCC2)C(c2cccnc2)n2ncnc2N1 (stereo not given)	0% (inactive)
COc1ccccc1OCC(O)COC(N)=O (stereo not given)	6% (inactive)
CCNc1ccc(C(=O)OCC)cc1NC(=O)c1cc(S(=O)(=O)N2CCOCC2)ccc1C	2% (inactive)
Cc1ccc(N(Cc2ccco2)C(=O)c2cccc(S(=O)(=O)N(C)C)c2)cc1	5% (inactive)

SMILES	inhibition
O=C1CCN(C(=O)c2ccccc2)C2CCCCC12 (stereo not given)	0% (inactive)
C[C@H](NC(=O)Nc1cccc(C(F)(F)F)c1)C(=O)O	0% (inactive)
Cc1[nH]nc2c1C(CCc1ccccc1)C(C#N)=C(N)O2 (stereo not given)	0% (inactive)
O=C(O)C1C2CCC(O2)C1C(=O)NCCC1=CCCCC1 (stereo not given)	3% (inactive)
CCOc1ccccc1N(CC(=O)N1CCOCC1)S(=O)(=O)c1ccccc1	0% (inactive)
C=Cn1c(N2CCOCC2)nc2c1c(=O)[nH]c(=O)n2C	16% (inactive)
CCOC(=O)C1CCCN(C(=O)c2ccc(CS(=O)(=O)c3ccc(Br)cc3)o2)C1 (stereo not given)	4% (inactive)
CCCCN(CC)S(=O)(=O)c1ccc2c(c1)CCCN2C(C)=O	6% (inactive)
Cc1ccccc1-n1c(SCc2c(C)noc2C)nnc1-c1ccncc1	0% (inactive)
CCOC(=O)C1CN(S(=O)(=O)c2ccc(C)cc2)CCN1S(=O)(=O)c1ccc(C)cc1 (stereo not given)	0% (inactive)
CCOC(=O)c1c(C)[nH]c(C(=O)COC(=O)c2ccc(F)c(S(=O)(=O)N3CCOCC3)c2)c1C	4% (inactive)
CCOC(=O)c1ccc(NC2OC(=O)c3ccccc32)cc1 (stereo not given)	4% (inactive)
O=C(NCc1ccco1)c1cc2n(n1)C(C(F)(F)F)CC(c1ccc(F)cc1)N2 (stereo not given)	9% (inactive)
CCCCS(=O)(=O)NC1=NCN(C2CCN(Cc3ccccc3)CC2)CN1	5% (inactive)
CC1C/C=C/C=C/C=C/C=C/C(O[C@@H]2O[C@H](C)[C@@H](O)[C@H](N)[C@@H]2O)CC2OC(O)(CC(O)CC3OC3/C=C/C(=O)O1)CC(O)C2C(=O)O (stereo not given in full)	5% (inactive)
Cc1ccc(C)c(NS(=O)(=O)c2ccc(NC(=O)c3ccco3)cc2)c1	0% (inactive)
O=C(c1cccnc1)N1CCN(C(=O)c2ccccc2F)CC1	4% (inactive)
CCN(CC)C(=O)COC(=O)c1ccc(O)cc1	0% (inactive)
COC(=O)c1cc(=O)n(Cc2ccc3c(c2)OCO3)c(=Nc2ccccc2)s1	7% (inactive)
CC1CC(NC(=O)c2cnc3n(c2=O)CCS3)CC(C)(C)C1 (stereo not given)	5% (inactive)

— PubChem BioAssay
